Test results: PubChem BioAssay AID1159580 (chemical genetic matrix, 2015)
In all, about 5,500 compounds went through this assay and about 2,000 (36%) were called active. Not shown: some 18% with an inconclusive outcome. No stated cut-off is given here; in the data, active means normalized growth mostly below about 0.91 (no sharp cut-off); inconclusive means no clear call, values can overlap the other calls; inactive means mostly above about 0.92. Some of the results follow.

Assay: chemical genetic growth profiling, strain panel (AID 1159580);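 further: tested at 20 µM; growth read once vehicle control cultures reached saturation at 30 °C; 1 = growth at the plate median or of vehicle wells; lower values mean less growth of the strain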
Conditions: S. cerevisiae deletion strains, growth OD

Measured: normalized growth

Cc1onc(-c2ccccc2)c1-c1ccc(S(N)(=O)=O)cc1
inactive: locus YAL013W, strain DEP1, hits give low values 0.995 | locus YAL021C, strain ccr4, hits give low values 1 | locus YAL026C, strain drs2, hits give low values 1.02 | locus YAL030W, strain snc1, hits give low values 1 | locus YBL061C, strain skt5, hits give low values 1 | locus YBR009C, strain hhf1, hits give low values 1.01 | locus YBR021W, strain FUR4, hits give low values 1 | locus YBR023C, strain chs3, hits give low values 1 | locus YBR171W, strain sec66, hits give low values 0.984 | locus YBR229C, strain ROT2, hits give low values 0.999 | locus YBR231C, strain swc5, hits give low values 1 | locus YBR279W, strain paf1, hits give low values 1 | locus YCL011C, strain gbp2, hits give low values 0.989 | locus YCL016C, strain dcc1, hits give low values 1.02 | locus YCL029C, strain bik1, hits give low values 0.995 | locus YCL061C, strain MRC1, hits give low values 0.993 | locus YCL069W, strain vba3, hits give low values 0.995 | locus YCR088W, strain abp1, hits give low values 0.996 | locus YDL005C, strain med2, hits give low values 0.996 | locus YDL035C, strain GPR1, hits give low values 1 | locus YDL040C, strain nat1, hits give low values 1 | locus YDL074C, strain BRE1, hits give low values 0.999 | locus YDL101C, strain DUN1, hits give low values 1 | locus YDL134C, strain PPH21, hits give low values 1.01 | locus YDL185W, strain tfp1, hits give low values 0.988 | locus YDL192W, strain arf1, hits give low values 0.997 | locus YDR001C, strain nth1, hits give low values 1.01 | locus YDR069C, strain doa4, hits give low values 1 | locus YDR101C, strain arx1, hits give low values 0.997 | locus YDR137W, strain rgp1, hits give low values 1.01 | locus YDR150W, strain NUM1, hits give low values 1.02 | locus YDR159W, strain sac3, hits give low values 1.01 | locus YDR162C, strain NBP2, hits give low values 0.993 | locus YDR195W, strain ref2 0.963 | locus YDR297W, strain sur2, hits give low values 1 | locus YDR318W, strain mcm21, hits give low values 0.998 | locus YDR334W, strain swr1, hits give low values 1.02 | locus YDR335W, strain msn5, hits give low values 0.997 | locus YDR388W, hits give low values 0.997 | locus YDR392W, strain spt3, hits give low values 1.01 | locus YDR502C, strain sam2, hits give low values 0.99 | locus YEL003W, strain gim4, hits give low values 1 | locus YEL037C, strain rad23, hits give low values 1 | locus YEL061C, strain CIN8 (second series), hits give low values 1.02 | locus YEL061C, strain CIN8, hits give low values 0.992 | locus YER015W, strain faa2, hits give low values 0.997 | locus YER016W, strain bim1, hits give low values 1.01 | locus YER110C, hits give low values 0.997 | locus YER111C, strain swi4, hits give low values 0.996 | locus YER155C, strain BEM2 (second series), hits give low values 1.01 | locus YER155C, strain BEM2, hits give low values 0.988 | locus YER167W, strain BCK2, hits give low values 1 | locus YFR010W, strain ubp6, hits give low values 0.999 | locus YGL078C, strain dbp3, hits give low values 0.995 | locus YGL086W, strain mad1, hits give low values 0.988 | locus YGL167C, strain pmr1, hits give low values 1.02 | locus YGL173C, strain kem1, hits give low values 1.01 | locus YGL227W, strain vid30, hits give low values 0.991 | locus YGL240W, strain doc1, hits give low values 1.01 | locus YGL248W, strain PDE1, hits give low values 1 | locus YGL253W, strain hxk2, hits give low values 0.999 | locus YGR078C, strain PAC10, hits give low values 0.989 | locus YGR135W, strain pre9, hits give low values 0.995 | locus YGR229C, strain SMI1, hits give low values 0.994 | locus YGR252W, strain gcn5, hits give low values 0.985 | locus YHR013C, strain ard1, hits give low values 1.01 | locus YHR027C, strain rpn1, hits give low values 1 | locus YHR030C, strain SLT2, hits give low values 1.01 | locus YHR079C, strain IRE1 (second series), hits give low values 0.998 | locus YHR094C, strain hxt1, hits give low values 0.995 | locus YHR129C, strain ARP1, hits give low values 1 | locus YHR142W, strain chs7, hits give low values 0.989 | locus YHR200W, strain rpn10, hits give low values 1 | locus YIL066C, strain RNR3, hits give low values 0.983 | locus YIL073C, strain SPO22, hits give low values 1.03 | locus YIL125W, strain kgd1, hits give low values 0.99 | locus YIR030C, strain dcg1, hits give low values 1 | locus YJL092W, strain hpr5, hits give low values 0.995 | locus YJL095W, strain BCK1 (second series), hits give low values 1.01 | locus YJL095W, strain BCK1, hits give low values 1.02 | locus YJL115W, strain asf1, hits give low values 0.998 | locus YJL129C, strain trk1, hits give low values 0.972 | locus YJL134W, strain LCB3, hits give low values 1 | locus YJL154C, strain vps35, hits give low values 1.01 | locus YJL164C, strain tpk1, hits give low values 1.01 | locus YJL166W, strain qcr8, hits give low values 1 | locus YJL168C, strain set2, hits give low values 0.998 | locus YJL187C, strain SWE1 (second series), hits give low values 1 | locus YJL187C, strain SWE1, hits give low values 0.996
